# Shiga toxin inh – inhibitors of Shiga toxin in Vero cells | inhibition, % at 38.7 µM | AID 2315 | 9.2% of 290,000 active | Vero cells, Shiga toxin protein synthesis inhibition reporter; in the data active = inhibition mostly above about 28%, no sharp cut-off; inactive = mostly below about 43%; also: 0% is about no effect
# Marburg entry inh – blocks Marburg virus binding to or entry into cells | Potency, µM (series often up to 37.8 µM), without a hit: at the top dose activity change, negative = inhibition, most hits filed as inhibitors | 1.8% of 300,000 active | Marburg virus pseudotyped entry inhibition, cell reporter; calls by dose curve; tested in HEK293 cells; also: potency is read from the fitted curve at half-maximal effect; % is scaled to controls: 0 for no effect and ±100 for the full control effect
# LASV entry inh – blocks Lassa virus binding to or entry into cells | AID 540256 | 1.2% of 300,000 active | Potency, µM (series often up to 37.9 µM), for the others: top-dose activity change, negative = inhibition, usual class: inhibitors | Lassa virus pseudotype entry inhibition, cell reporter; calls by dose curve; tested in HEK293 cells; also: potency is read from the fitted curve at half-maximal effect; % is scaled to controls: 0 for no effect and ±100 for the full control effect; nearly all actives have a fitted effect of over 50% in size
# Vaccinia Venus – inhibitors of vaccinia virus (Venus reporter); 0.46% of 330,000 active; Potency, µM (series often up to 36.5 µM), without a hit: at the highest dose activity change, negative = inhibition, usual class: inhibitors; Vaccinia virus Venus reporter expression, fluorescence; calls by dose curve; tested in A549 cells; also: potency is read from the fitted curve at half-maximal effect; % is scaled to controls: 0 for no effect and ±100 for the full control effect; nearly all actives have a fitted effect of over 30% in size
# CHX counter – counter-screen hit for Shiga toxin inhibitors, cycloheximide; cell reporter, cycloheximide protein synthesis inhibition counterscreen; max response, %; 12% of 300,000 active; AID 2314; in the data active = max response mostly above about 13%, no sharp cut-off; inactive = mostly below about 14%; also: read at 38.3 µM for the half of the compounds with a filed dose; 0% is about no effect
# VACV mCherry inh – vaccinia inhibition (mCherry reporter) | Vaccinia virus mCherry reporter infection, fluorescence | Potency, µM (titrated, usually from 36.5 µM), for inactives: top-dose activity change, negative = inhibition, actives largely listed as inhibitors | 0.63% of 310,000 active | AID 720579; calls by dose curve; tested in A549 cells; also: potency is read from the fitted curve at half-maximal effect; % is scaled to controls: 0 for no effect and ±100 for the full control effect; nearly all actives have a fitted effect of over 35% in size
# * = called active by the depositor; i = inactive; ? = inconclusive; / = no result shown; [ ] = dose if it differs, or a comment. This excerpt belongs to a sample that is enriched for hits.
SMILES,Shiga toxin inh,Marburg entry inh,LASV entry inh,Vaccinia Venus,CHX counter,VACV mCherry inh
CC(C)Cc1nc2cc(NS(=O)(=O)N(C)C)cc(C(=O)N3CCOc4ccccc4C3)c2n1C,/,/,/,-8.2%,/,-14.5%
CN(C)c1ccc(/C=C/c2ncnc3ccccc23)cc1,/,/,/,i,/,73.1%
COc1ccc(-n2cnc3cc(N)ccc32)cc1,12.0,6.2%,?,-4.5%,12.5*,-9.7%
O=C(CSc1ccc(Cl)cc1)N1CCOCC1,68.3*,11.7%[46.1 µM],7.7%,4.3%,29.2*,-11.1%
COc1cccc([C@H]2/C(=C(\O)c3cnn(-c4ccccc4)c3C)C(=O)C(=O)N2CCN(C)C)c1,/,0.0%,/,/,/,/
Cc1ccc(NC(=O)c2sccc2C)nc1,88.2*,/,/,/,49.0*,/
O=C(Oc1cccc(-n2cnnn2)c1)c1ccco1,6.1,1.8%[46.1 µM],3.7%,-15.5%,-1.2,/
O=C(O)c1cc(NCc2cc(O)ccc2O)ccc1O,2.3,/,/,-0.8%,12.0,-14.8%
Cc1ccc(Cc2cnc(NC(=O)c3ccco3)s2)cc1,66.7*,?,?,?,34.8*,-13.8%
CCOC(=O)c1c(C)[nH]c(C(=O)OCCOc2ccc(Cl)cc2)c1C,-6.6,9.0%,-12.0%,/,-0.4,/
CC(C)c1c(C(=O)NCCN2CCOCC2)cnn1-c1nccc(-c2ccco2)n1,/,/,/,0.0%,/,-3.2%
Cc1cccc(Nc2ccc(NCc3ccccc3)nn2)c1,87.0*,/,/,/,31.2*,/
Cc1ncc2c(c1CNC(=O)c1ccccc1F)CCN(C(=O)c1[nH]c3ccc(Cl)cc3c1C)C2,/,/,/,-2.9%,/,0.8%
CC(C)(C)c1cc(OC(=O)C2CCCC2)ccc1O,/,-17.8%,-10.4%,?,-5.8,-22.8%
COc1cccc(OC)c1NC(=O)Cn1nc(C)c2ccccc2c1=O,-3.6,?,16.9%,-13.8%,-2.7,-0.2%
O=C(Cn1nnc(-c2ccc(F)cc2)n1)NC(=O)NC1CCCCC1,/,/,/,-24.0%,/,-18.0%
CCOC(=O)c1ccccc1NC(=O)N1CCC(CN2CCOCC2)CC1,/,/,20.6%[46.1 µM],-23.3%,/,i
Cn1ncc(Cl)c(Oc2ccccc2)c1=O,-11.4,13.4%,-5.2%,/,11.3,/
COc1ccc(-c2[nH]ncc2C(=O)NCc2ccccc2C)cc1,/,-16.1%[46.1 µM],/,-14.5%,/,-11.5%
Cn1ccc(C(=O)OCC(=O)c2ccccc2)n1,59.5,4.3%,18.5%,-7.2%,16.9*,1.4%
COc1ccc(C(=O)c2ccc(OC)c(N)c2)cc1N,122.4*,-13.0%,13.7%,/,50.3*,/
COc1ccc2c(c1OC)C(=O)N(c1ccc(F)cc1)C2,65.2*,?,-20.0%[46.1 µM],-26.7%,35.8*,i
Cc1cc(C)c(-n2nnnc2SCC(=O)c2cccs2)c(C)c1,39.3*,-23.0%[46.1 µM],?,-12.2%[7.34 µM],23.9*,i[7.34 µM]
CCN(CC(=O)Nc1c(F)cccc1F)C(=O)CNC(=O)c1ccc(C)s1,65.2*,6.0%,-5.3%,-9.5%,51.2*,-24.8%
CSc1cccc(NC(=O)CC(c2ccc(F)cc2)N2Cc3ccccc3C2=O)c1 (stereo not given),/,/,-7.3%[46.1 µM],-14.8%,/,-16.0%
SMILES,Shiga toxin inh,Marburg entry inh,LASV entry inh,Vaccinia Venus,CHX counter,VACV mCherry inh
Cc1[nH]c2ccccc2c1/C=N/Nc1nc(Nc2ccccc2)nc(N2CCOCC2)n1,16.2,0.326µM*,5.8µM*,/,20.4*,/
Cc1ccc2nc(C)cc(N/N=C/c3ccccc3O)c2c1,26.9*,/,/,/,22.1*,/
COc1cccc(OC)c1CN1CCC2(CCC(CNC(=O)c3ccccc3)O2)CC1 (stereo not given),/,/,/,2.8%,/,-13.4%
Cc1cc(C)c(S(=O)(=O)/N=C2\C=C(NS(=O)(=O)c3ccccc3)C(=O)c3ccccc32)c(C)c1,-1.6,?,22.6%[46.1 µM],1.9%,-1.5,?
COc1cc(Br)cc(/C=N/N(CCO)C2=NS(=O)(=O)c3ccccc32)c1OC,12.7,3.98µM*,-27.9%[46.1 µM],-28.7%,-4.8,-7.2%
O=C(NCc1ccccc1)C1COc2ccccc2O1 (stereo not given),59.2*,5.9%,14.6%,-6.0%,19.5*,-12.7%
CCn1nc(C)c(/C=N\NC(=O)c2ccc3c(c2)OCO3)c1C,83.0*,-7.4%[46.1 µM],-2.2%,-1.8%,38.9*,-18.4%
COc1cc2ncn(-c3cc(OCCc4ccccc4)c(C(N)=O)s3)c2cc1OC,/,/,17.7µM*,/,/,/
C[C@@H](C(=O)NC1CCCCC1)N1C(=O)N2CCc3c([nH]c4ccccc34)[C@@]2(C)C1=O,2.7,/,/,-13.0%,-3.4,-11.3%
COc1ccc(NC(=O)c2cccs2)cc1OC,19.2,0.5%,-0.9%,/,18.8*,/
Cn1c(SCC(=O)N=Nc2c(O)[nH]c3ccccc23)nc2ccccc21,10.0,0.1%,/,/,-2.6,/
Cc1cnc(NC(=O)CCNC(=O)c2ccccc2Cl)s1,26.8,?,8.8%,-3.5%,13.1,-3.0%
CC(=O)OC[C@H]1O[C@@H](ON=C(C)CCC(=O)OC[C@H]2O[C@H](C#Cc3ccccc3)C=C[C@H]2Oc2ccc(C)cc2)[C@H](OC(C)=O)[C@@H](OC(C)=O)[C@H]1OC(C)=O,/,9.2%[14.2 µM],/,/,/,/
CN1CCN(c2nc(Nc3cccc(C(F)(F)F)c3)nc(N3CCOCC3)n2)CC1,-6.9,20.6µM*,?,/,-3.3,/
O=S(=O)(Nc1nc2ccccc2nc1N1CCN(c2ccccn2)CC1)c1ccc(Cl)cc1,37.9,/,/,/,14.7*,/
COc1ccc(CC(=O)Nc2ccc(-c3nc4ccccc4s3)c(C)c2)cc1OC,/,/,?,-16.3%,/,-21.0%
S=C(Nc1ccccn1)NC1CCCCC1,-1.8,-0.5%[14.2 µM],8.1%,-26.7%,15.8,-10.7%
O=C(Nc1cccc2cccnc12)c1ccc(Cl)cc1,45.1*,2.2%[46.1 µM],19.4%[46.1 µM],3.8%,36.7*,-12.5%
COc1cccc(Cn2c(=O)oc3ccccc32)c1,44.6*,?,?,1.4%,41.5*,i
CC1(C)OC(=O)C(=CNc2ccccc2)C(=O)O1,26.5,1.0%,3.6%,-6.9%,16.0,-10.5%
CCc1ccc(NCc2nc3ccccc3c(=O)[nH]2)cc1,88.5*,?,-12.9%,/,25.3*,/
COc1ccc(/C=N/NC(=O)c2nc(-c3ccccc3)cc(-c3ccccc3)n2)cc1O,10.9,17.8µM*,?,?,28.7*,?
COc1ccccc1C(=O)Nc1c(C(=O)Nc2cc(Cl)ccc2C)sc2nc(C)cc(C)c12,/,?,-0.4%[46.1 µM],9.4%,/,-0.9%
CC(=O)c1ccc(NC(=O)c2sc3nc(N4CCOCC4)c4c(c3c2N)CCCC4)cc1,64.8*,/,/,/,20.6*,/
COc1cccc(C(=O)NCC2Cc3c(F)ccc(-c4ncccn4)c3O2)c1OC (stereo not given),/,/,/,?,/,-9.1%
Cc1cc2nc3c(nc2cc1C)CCCC3,108.3*,/,/,-9.0%,58.7*,4.8%

# Compound activity deposited in PubChem BioAssay by National Center for Advancing Translational Sciences (NCATS).
